In general, inhibition refers to the drop in the measured response relative to a control, in per cent.

The first experiment addresses Hexose transporter 1 (Plasmodium falciparum) (UniProt O97467). Briefly: ST_JUDE_LEISH: Cytotoxicity at 2uM final concentration against transgenic Leishmania Mexicana promastigotes LmPfHT that are glucose transport deficient and complemented with the Plasmodium falciparum hexose transporter. Activity is measured by DNA content using SYBR green in vitro. It is filed as functional.
In the case of `CC(=O)c1sc(NC(=O)Nc2ccc(C)cc2C)nc1C`, the inhibition was found to be 8.74%.
For `Cc1ccc(NC(=O)c2ccc(CN3CCCN(CC4CCCCC4)CC3)cc2)cc1F`, the inhibition was 6.75%.
Same read-out and setting: with `CCCNCc1ccc(-c2ccc(CN(CCOC)C(=O)c3ccccc3)cc2)nc1` the figure was 0.61%; with `CC(C)c1cn2c3c(cc(C(=O)N[C@@H](Cc4ccccc4)[C@H](O)CNC4CCCCC4)cc13)N(C)S(=O)(=O)CC2`, -0.34%; with `CC1CN(Cc2cccc(F)c2)CCN1c1ccc(NC(=O)c2cccs2)cc1` (stereo not given), -1.57%.
With `Cc1noc(C)c1-c1cccc(CNCc2cccc(-c3cccc(-c4nc5cccc(C)c5[nH]4)c3)c2)c1`, the inhibition was -0.81%.
Same read-out and setting: under `COc1ccc(CC(=O)NC(CCCN2CCC3(CC2)OCc2ccccc23)c2ccc(Cl)c(Cl)c2)cc1` (stereo not given) stands 2.18%; under `COc1ccccc1CNC(=O)C(=O)Nc1c(-c2ccccc2)[nH]c2ccccc12`, -4.12%.
On the same count and under the same terms, with `COc1cc(NC2=C(c3ccccc3)C(=O)c3ccccc32)ccn1` the figure was 2.03%.
Take `CC(Cc1ccc(NC(=O)c2ccc(CNCCc3ccccc3)cc2)cc1)NCCc1cccc(Cl)c1` (stereo not given): the inhibition is 36%.
Same read-out and setting: with `Oc1ccc(CCNc2nc(NCc3ccccc3-c3ccc(C(F)(F)F)cc3)nc(N3CCCNCC3)n2)cc1` the figure was 2.99%; with `Cc1[nH]c(C)c(-c2ccc(OCCSc3ccncc3)cc2)c(=O)c1Br`, -0.1%.
`COc1ccccc1NC(=O)Nc1ccc(-c2cccc(-c3nc4ccccc4[nH]3)c2)cc1`: the inhibition was 2%.
On the same count and under the same terms, with `CCCc1ccc(S(=O)(=O)NC2CCN(c3ccnc(Nc4ccc(OC)cc4)n3)C2)cc1` (stereo not given) the figure was 9.89%.
With `C[C@@H]([C@@H](CCCc1ccc(Cl)cc1)C(=O)N[C@H](C(=O)Nc1cccnc1)C(C)(C)C)N(O)C=O`, the inhibition is 0.19%.
`CCCOc1ccc(OCCCON2C(=N)N=C(N)NC2(C)C)cc1`: the inhibition was found to be 0.05%.
Still for that read-out and setting: with `CC(C)(CNC(=O)C1CCN(CCOc2ccc(Cl)cc2)CC1)c1nc(-c2ccc(Cl)c(O)c2)c(-c2ccncc2)[nH]1` the figure was 1.55%; with `CCCCCCCN1CCC(NC(=O)Nc2ccnc3ccc(OC)cc23)C(CO)C1` (stereo not given), -1.62%.
For `Cc1cc(NC(=O)NCCN2CCC(NC(=O)c3ccc(F)cc3)CC2)c2ccccc2n1`, the inhibition is -0.3%.
In the case of `Cc1ccc([S+]([O-])Cc2ccc(Cl)cc2)cc1` (stereo not given), the inhibition is -0.65%.
As to `CN(C)c1ccc(-c2csc(C(=O)NC3CCN(CCC(C)(C)C)C3)c2)cc1` (stereo not given), the inhibition came out at 4.39%.
For `Cc1ccc(C(NC(=O)c2ccccc2)c2ccc3cccnc3c2O)cc1` (stereo not given), the inhibition came out at 6.5%.
For the compound `CCN(CC)CCN(Cc1ccc(-c2ccc(Cl)cc2)cc1)C(=O)Cn1cc(CN(C)C)c(=O)nc1SCc1ccc(F)cc1`, the inhibition amounted to 0.54%.
On to `COc1ccc(CNCc2ccccc2)cc1-c1ccc(S(=O)(=O)NCCN2CCCC2)cc1`, for which the inhibition was 1.76%.
For `COc1cc(CCOc2c(C)nc(N)nc2N)cc(OC)c1OC`, the inhibition was 0.7%.
On to `CCCC(C)Nc1nc(C)cc(N[C@@H](CC(C)C)C(=O)NCCOc2ccccc2)n1` (stereo not given in full), for which the inhibition came out at 17%.
For `CC(C)CCCC(C)(C)NC[C@@H](O)[C@H](Cc1ccccc1)NC(=O)c1cc(NC(C)C)cc(N2CCCCS2(=O)=O)c1`, the inhibition was -1.58%.
Regarding `COc1ccc(CNCc2ccccc2)cc1-c1cccc(S(=O)(=O)NCCN2CCCC2)c1`, the inhibition turned out to be 1.05%.
As to `c1cc(CNCCc2ccncc2)cc(-c2cccc(-c3nc4ccccc4[nH]3)c2)c1`, the inhibition was 12.2%.
Regarding `COc1cccc2c(NN=Cc3cccc(Cl)c3)ccnc12`, the inhibition was -3.77%.
`CN(C)CCOc1ccc2c(=O)cc(CCc3cccc(F)c3F)n(CC(=O)N(C)Cc3ccc(-c4ccc(C(F)(F)F)cc4)cc3)c2c1`: the inhibition is -0.55%.
On the same count and under the same terms, with `CCN(CC)CCCC(C)Nc1c(-c2ccc(Br)cc2)cnc2ccccc12` (stereo not given) the figure was 14.4%; with `COc1cc(/C=N/Nc2nc(Nc3ccccc3)nc(Nc3ccccc3)n2)ccc1OCc1ccccc1[N+](=O)[O-]`, 3.92%.
Turning to `COc1ccc(N2CCN(CCCCNC(=O)c3ccc(/C=C/c4ccc(Cl)c(Cl)c4)cc3)CC2)c(OC)c1`, the inhibition came to 1.71%.
Consider `O=C(NC1CCN(Cc2ccc3c(c2)OCCO3)CC1)c1ccc(-c2cccc(C(F)(F)F)c2)s1`, for which the inhibition is 1.52%.
Consider `Nc1cccc(-c2ccc3ccnc(N)c3c2)c1`, for which the inhibition stood at 4.39%.
`COc1ccc2nccc([C@@H](O)CN3CCC(NCc4cc5c(cc4F)SCC(=O)N5)CC3)c2n1`: the inhibition was 7.72%.
As for `Cc1nc2ccccc2n1C1CC2CCC(C1)N2CCC1(c2ccccc2)CCN(C(=O)Nc2ccc(C(F)(F)F)cc2)CC1` (stereo not given), the inhibition came out at 4.07%.
Turning to `Cc1[nH]c(C)c(-c2ccc(Oc3ccc(F)cc3)cc2)c(=O)c1Cl`, the inhibition was 4.42%.
On to `CC(C)c1cc2c(ccc3nc(N)nc(N)c32)o1`, for which the inhibition worked out at 5.34%.

For a further experiment, the target named is Glucose transporter (Leishmania mexicana) (UniProt O61059). The experiment can be described thus: ST_JUDE_LEISH: Cytotoxicity at 2uM final concentration against transgenic Leishmania Mexicana promastigotes LmGT2 that are glucose transport deficient and complemented with the L. Mexicana glucose transporter 2. Activity is measured by DNA content using SYBR green in vitro. It is filed as functional.
Take `CC(=O)c1sc(NC(=O)Nc2ccc(C)cc2C)nc1C`: the inhibition is 3.63%.
Turning to `Cc1ccc(NC(=O)c2ccc(CN3CCCN(CC4CCCCC4)CC3)cc2)cc1F`, the inhibition was 11.2%.
On the same count and under the same terms, under `CCCNCc1ccc(-c2ccc(CN(CCOC)C(=O)c3ccccc3)cc2)nc1` stands 1.11%; under `CC(C)c1cn2c3c(cc(C(=O)N[C@@H](Cc4ccccc4)[C@H](O)CNC4CCCCC4)cc13)N(C)S(=O)(=O)CC2`, -2.44%; under `CC1CN(Cc2cccc(F)c2)CCN1c1ccc(NC(=O)c2cccs2)cc1` (stereo not given), -2.09%.
Consider `Cc1noc(C)c1-c1cccc(CNCc2cccc(-c3cccc(-c4nc5cccc(C)c5[nH]4)c3)c2)c1`, for which the inhibition was -0.78%.
`COc1ccc(CC(=O)NC(CCCN2CCC3(CC2)OCc2ccccc23)c2ccc(Cl)c(Cl)c2)cc1` (stereo not given): the inhibition is -0.29%.
Same read-out and setting: with `COc1ccccc1CNC(=O)C(=O)Nc1c(-c2ccccc2)[nH]c2ccccc12` the figure was -1.57%.
Consider `COc1cc(NC2=C(c3ccccc3)C(=O)c3ccccc32)ccn1`, for which the inhibition was 1.41%.
For `CC(Cc1ccc(NC(=O)c2ccc(CNCCc3ccccc3)cc2)cc1)NCCc1cccc(Cl)c1` (stereo not given), the inhibition was 4.52%.
On to `Oc1ccc(CCNc2nc(NCc3ccccc3-c3ccc(C(F)(F)F)cc3)nc(N3CCCNCC3)n2)cc1`, for which the inhibition came to 2.83%.
In the case of `Cc1[nH]c(C)c(-c2ccc(OCCSc3ccncc3)cc2)c(=O)c1Br`, the inhibition was 0.05%.
As for `COc1ccccc1NC(=O)Nc1ccc(-c2cccc(-c3nc4ccccc4[nH]3)c2)cc1`, the inhibition was 3.27%.
Regarding `CCCc1ccc(S(=O)(=O)NC2CCN(c3ccnc(Nc4ccc(OC)cc4)n3)C2)cc1` (stereo not given), the inhibition was 9.64%.
Turning to `C[C@@H]([C@@H](CCCc1ccc(Cl)cc1)C(=O)N[C@H](C(=O)Nc1cccnc1)C(C)(C)C)N(O)C=O`, the inhibition came to 1.52%.
Regarding `CCCOc1ccc(OCCCON2C(=N)N=C(N)NC2(C)C)cc1`, the inhibition worked out at 0.28%.
As to `CC(C)(CNC(=O)C1CCN(CCOc2ccc(Cl)cc2)CC1)c1nc(-c2ccc(Cl)c(O)c2)c(-c2ccncc2)[nH]1`, the inhibition is -0.21%.
Turning to `CCCCCCCN1CCC(NC(=O)Nc2ccnc3ccc(OC)cc23)C(CO)C1` (stereo not given), the inhibition was -3.37%.
Consider `Cc1cc(NC(=O)NCCN2CCC(NC(=O)c3ccc(F)cc3)CC2)c2ccccc2n1`, for which the inhibition is -3.5%.
In the case of `Cc1ccc([S+]([O-])Cc2ccc(Cl)cc2)cc1` (stereo not given), the inhibition is 1.2%.
Consider `CN(C)c1ccc(-c2csc(C(=O)NC3CCN(CCC(C)(C)C)C3)c2)cc1` (stereo not given), for which the inhibition was 2.37%.
As for `Cc1ccc(C(NC(=O)c2ccccc2)c2ccc3cccnc3c2O)cc1` (stereo not given), the inhibition was -0.04%.
For the compound `CCN(CC)CCN(Cc1ccc(-c2ccc(Cl)cc2)cc1)C(=O)Cn1cc(CN(C)C)c(=O)nc1SCc1ccc(F)cc1`, the inhibition was determined as 1.16%.
Consider `COc1ccc(CNCc2ccccc2)cc1-c1ccc(S(=O)(=O)NCCN2CCCC2)cc1`, for which the inhibition was -2.76%.
The same measure, in the same setting: with `COc1cc(CCOc2c(C)nc(N)nc2N)cc(OC)c1OC` the figure was -0.41%; with `CCCC(C)Nc1nc(C)cc(N[C@@H](CC(C)C)C(=O)NCCOc2ccccc2)n1` (stereo not given in full), 16.7%; with `CC(C)CCCC(C)(C)NC[C@@H](O)[C@H](Cc1ccccc1)NC(=O)c1cc(NC(C)C)cc(N2CCCCS2(=O)=O)c1`, -3.27%.
For `COc1ccc(CNCc2ccccc2)cc1-c1cccc(S(=O)(=O)NCCN2CCCC2)c1`, the inhibition was -3.15%.
For the compound `c1cc(CNCCc2ccncc2)cc(-c2cccc(-c3nc4ccccc4[nH]3)c2)c1`, the inhibition was 10%.
Same read-out and setting: under `COc1cccc2c(NN=Cc3cccc(Cl)c3)ccnc12` stands 1.77%; under `CN(C)CCOc1ccc2c(=O)cc(CCc3cccc(F)c3F)n(CC(=O)N(C)Cc3ccc(-c4ccc(C(F)(F)F)cc4)cc3)c2c1`, 0.06%.
Turning to `CCN(CC)CCCC(C)Nc1c(-c2ccc(Br)cc2)cnc2ccccc12` (stereo not given), the inhibition came to 3.73%.
With `COc1cc(/C=N/Nc2nc(Nc3ccccc3)nc(Nc3ccccc3)n2)ccc1OCc1ccccc1[N+](=O)[O-]`, the inhibition was determined as 0.87%.
`COc1ccc(N2CCN(CCCCNC(=O)c3ccc(/C=C/c4ccc(Cl)c(Cl)c4)cc3)CC2)c(OC)c1`: the inhibition was 2.02%.
Consider `O=C(NC1CCN(Cc2ccc3c(c2)OCCO3)CC1)c1ccc(-c2cccc(C(F)(F)F)c2)s1`, for which the inhibition is 2.57%.
Regarding `Nc1cccc(-c2ccc3ccnc(N)c3c2)c1`, the inhibition stood at 3.35%.
For `COc1ccc2nccc([C@@H](O)CN3CCC(NCc4cc5c(cc4F)SCC(=O)N5)CC3)c2n1`, the inhibition amounted to 8.6%.
For the compound `Cc1nc2ccccc2n1C1CC2CCC(C1)N2CCC1(c2ccccc2)CCN(C(=O)Nc2ccc(C(F)(F)F)cc2)CC1` (stereo not given), the inhibition is 1.78%.
Regarding `Cc1[nH]c(C)c(-c2ccc(Oc3ccc(F)cc3)cc2)c(=O)c1Cl`, the inhibition amounted to 3.79%.
Turning to `CC(C)c1cc2c(ccc3nc(N)nc(N)c32)o1`, the inhibition worked out at 2.93%.
